We go through 40 compounds from ChEMBL document CHEMBL1157539, “Thousands of chemical starting points for antimalarial lead identification” (Nature, 2010).

This test concerns Plasmodium falciparum. Put plainly: GSK_TCMDC: Inhibition of Plasmodium falciparum Dd2 in whole red blood cells, using parasite LDH activity as an index of growth. Test compounds present at 2uM. It counts as functional.
For the compound `Nc1ccc(-c2nc3cc(C4=N[C@H]5CCCC[C@H]5N4)ccc3o2)cc1[N+](=O)[O-]`, the Inhibition is 33%.

Take `COC(=O)c1cccc(CNCc2cccc(-c3ccc(-c4nc5ccccc5[nH]4)cc3)c2)c1.O=C(O)C(F)(F)F`: the Inhibition came to 51%.

As to `Cc1cc2nc(-c3ccc(C(=O)NCCCc4ccccc4)cc3)[nH]c2cc1C`, the Inhibition was 5%.

Compound `Cc1ccccc1OCC(=O)Nc1ccc(-c2nc3cc4ccccc4cc3[nH]2)cc1` had an Inhibition of 51%. The value for `COc1cccc(CN2CCCN(Cc3cccc(NC(=O)c4ccc(-c5ccccc5)cc4)c3)CC2)c1.O=C(O)C(F)(F)F` was 8%.

Regarding `Cc1cccc2nc(-c3ccc(-c4ccc(CN5CCC(CO)CC5)cc4)s3)[nH]c12.O=C(O)C(F)(F)F`, the Inhibition was found to be 82%.

In turn, `CC(=O)Nc1ccc(CN(Cc2ccc(OC(C)(C)C)cc2)Cc2ccc3c(c2)OCCO3)cc1` showed an Inhibition of 75%.

`CC(=O)c1cccc2c(NC(=O)Nc3ccc4nccc(N5CCN(C)CC5)c4c3)cccc12.Cl` registered an Inhibition of 94%.

With `O=C(Nc1ccc(C(=O)OCC(c2ccccc2)c2ccccc2)cc1)N[C@@H](Cc1ccc(O)cc1)C(=O)NC1CCN(Cc2ccc(O)cc2)C1.O=C(O)C(F)(F)F` (stereo not given in full), the Inhibition was 0%. The value for `O=C(NCCc1cccc(Cl)c1Cl)c1ccc(N2CCN(c3ccncc3)CC2)nc1.O=C(O)C(F)(F)F` was 79%.

In turn, `COc1ccc(NC(=O)N2CCN(CCCCCNC(=O)/C=C/c3ccc(C(F)(F)F)cc3)CC2)cc1Cl` came in with an Inhibition of 0%. Next, `Cn1nc(-c2ccc(NC(=O)Nc3cc(C(F)(F)F)ccc3F)cc2)c2cnc(NCCCCN3CCCC3)nc21.O=C(O)C(F)(F)F`: 74%. Next, `Cc1cc(OCCCNC(=N)c2ccc3ccccc3c2)c(C(C)C)cc1Cl.Cc1ccc(S(=O)(=O)O)cc1`: 10%. Next, `Cc1ccc(CCC(C)NCC(O)c2cccc(Cl)c2)cc1` (stereo not given): 97%; `O=C(Nc1cccc(F)c1)c1ccc(C(=O)NC2CCN(CC3CCCCC3)C2)cc1.O=C(O)C(F)(F)F` (stereo not given): 15%; `CCN(CCCN1CCCCC1)c1cc(C)nc(Nc2ccc(Cl)cc2)n1.Cl`: 82%.

Regarding `O=C(/C=C/c1ccc(Cl)c(Cl)c1)N1CCN(C(=O)Nc2ccc(F)c(Cl)c2)CC1`, the Inhibition came to 87%. For `CCN(CC)CCN(Cc1ccc(-c2ccc(C(F)(F)F)cc2)cc1)C(=O)Cn1c(CCc2ccc(F)c(F)c2F)nc(=O)c2cccnc21.O=C(O)C(O)C(O)C(=O)O`, the Inhibition turned out to be 20%. The value for `CCCCCCCc1ccc(-c2c(C)[nH]c(C)c(Cl)c2=O)cn1` was 96%; that for `CCOC(=O)c1cn(CC)c2cc(N(C)CCc3ccc(OC)c(OC)c3)c(F)cc2c1=O.Cl` was 96%. `CC(=O)Nc1cccc(CNc2cc(C)nc(Nc3ccc(C)cc3)n2)c1` had an Inhibition of 23%. The compound `Cc1sc(N2CCCCC2)nc1C(=O)Nc1ccc(F)cc1C(F)(F)F.O=C(O)C(F)(F)F` yielded an Inhibition of 35%. The value for `O=C(/C=C/c1ccc([N+](=O)[O-])cc1)N1CCC(NS(=O)(=O)c2cccc(C(F)(F)F)c2)CC1` was 8%. The value for `CC(=O)Nc1ccc(C#Cc2ccc(-c3c(C)[nH]c(C)c(Cl)c3=O)cc2)cc1` was 78%. As to `O=C(NCC1CCN(Cc2ccc3c(c2)OCCO3)C1)c1cc(-c2ccccc2F)cs1.O=C(O)C(F)(F)F` (stereo not given), the Inhibition came out at 0%. The value for `CCOC(=O)c1nc(-c2cccnc2)[nH]c1NC(=S)NCc1ccccc1` was 100%; that for `CCNc1cc(C(=O)N[C@@H](Cc2ccccc2)[C@H](O)CNC2CCC(C(C)(C)C)CC2)cc(N2CCCC2=O)c1` (stereo not given in full) was 98%. The compound `Cc1cc(-c2cc(Cl)ccc2Cl)no1` showed an Inhibition of 97%. Next, `CN1CCCc2ccc(NC(=O)Nc3ccc(Cl)c(Cl)c3)cc2C1`: 22%; `CCN(CC)CCN(Cc1ccc(-c2ccc(C(F)(F)F)cc2)cc1)C(=O)Cn1c(CCc2cccc(F)c2F)cc(=O)cc1-c1ccccc1`: 64%; `O=C(O)C(F)(F)F.O=S(=O)(NCCN1CCCC1)c1cccc(-c2cccc(CNCc3ccsc3)c2)c1`: 55%. The value for `CC(C)[C@H](NC(=O)c1ccc(O)c(-c2cccc(C(F)(F)F)c2)c1)C(=O)NCCN1CCCCC1` was 29%. The value for `COc1cccc(CNCC(C)(C)c2nc(-c3ccc(Cl)c(O)c3)c(-c3ccncc3)[nH]2)c1.Cl` was 98%. As for `Cc1cc(N[C@@H](Cc2ccccc2)C(=O)NCc2cccc(F)c2)nc(NCC2CCCCC2)n1.O=C(O)C(F)(F)F`, the Inhibition turned out to be 42%.

On to `CCN(CC)/C(=N/C(=N)Nc1ccc(Br)cc1)NCCCCCCN/C(=N\C(=N)Nc1ccc(Br)cc1)N(CC)CC`, for which the Inhibition is listed as 95%. Next, `CN1CCN(c2ccc(Nc3c4ccccc4nc4ccccc34)cc2)CC1`: 94%. Next, `Cc1ccnc2nc(C(=O)Nc3cc(Cl)ccc3N3CCOCC3)nn12`: 63%; `CC(C)(CN)c1nc(-c2ccc(Br)c(O)c2)c(-c2ccncc2)[nH]1.Cl`: 97%. `CN1CCN(c2ccnc3ccc(NC(=O)Nc4ccc(Cl)c(Cl)c4)cc23)CC1` yielded an Inhibition of 17%. The compound `O=S(=O)(Nc1cccc(CCN2CCC(N3CCCCC3)CC2)c1)c1ccc(Oc2ccccc2)nc1` displayed an Inhibition of 0%.

As usually defined, the Inhibition is how much of the control response was suppressed. High values mean a strong effect, low ones a weak effect.
